Rows were chosen to be rich in hits. Some 3.4% of all compounds tested hit in one or more screens of this group.
hgDAF-12 ag: H. glycines DAF-12 receptor agonists, primary screen, cell-based, luminescence, HEK293, GAL4 fusion, UAS-luciferase. Nuclear hormone receptor DAF-12 (Heterodera glycines), GAL4 fusion. HEK293 GAL4-hgDAF12 UAS-luciferase reporter, agonist luminescence; normalized to butyrate control. activation, % at 6.8 µM. actives 1.8% (n = 370,000);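 active = activation above a cutoff set at the mean of all screened compounds plus 3 SD, cut at about 10% in these data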;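 note: 0% = DMSO wells and 100% = sodium butyrate wells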
APP 5'UTR act: activators of APP 5'UTR luciferase reporter, primary screen, SH-SY5Y cells. SH-SY5Y APP 5'UTR luciferase reporter, luminescence; zero percent = DMSO vehicle wells. activation, % at 2 µM. actives 1% (n = 190,000);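 active = activation above a set limit, based on mean plus 3 SD of controls, cut at about 140% in these data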
NF-kB neuron act: activators of NF-kB expression in neurons, primary screen, cell-based, HTS; human neuronal cells, NF-kB reporter expression; stronger effect = higher value; fold change at 12.5 µM; actives 1.6% (n = 190,000); AID 1239, 2008; in the data active = fold change above about 3.3
hcDAF-12 act: H. contortus DAF-12 nuclear receptor activators, primary screen, cell-based, luminescence, HEK293, lit1-tk-luc reporter; HEK293 hcDAF-12 lit1-tk-luc reporter; 0% DMSO, 100% Δ7-dafachronic acid; activation, % at 6.8 µM; actives 1.4% (n = 370,000); AID 652067, 2013;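 active = activation above the mean of all tested compounds plus 3 SD, cut at about 5.5% in these data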;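 note: 100% = response to 3 µM Δ7-dafachronic acid high control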
ssDAF12 agonist: S. stercoralis DAF-12 nuclear receptor activators, primary screen, cell-based, luminescence, HEK293, GRIP1 co-expression, lit1-tk-luc; HEK293 ssDAF-12/GRIP1 lit1-tk-luc reporter; % of 3 µM dafachronic acid response; activation, % at 6.8 µM; actives 1% (n = 370,000);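 active = activation above the mean over all tested compounds plus 3 SD, cut at about 0.9% in these data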;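 note: 0% = DMSO-only wells and 100% = 3 µM delta7-dafachronic acid wells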
Active calls of the source: *; . = no result given.

SMILES	hgDAF-12 ag	APP 5'UTR act	NF-kB neuron act	hcDAF-12 act	ssDAF12 agonist
O=C(c1cccc(F)c1F)N(Cc1ccccn1)CC1CCCO1 (stereo not drawn)	0	.	.	-2	-1
COc1ccc2c(c1OC)C(=O)OC2Nc1nc(-c2ccc([N+](=O)[O-])cc2)cs1 (stereo not drawn)	5	.	.	3	1.6*
O=C(Nc1cccc(Cl)c1)Nc1ccc2nccnc2c1	5	.	.	-1	-1
O=C(c1ccco1)N1c2ccccc2Sc2ccccc21	1	-12	1.1	-2	-2
COc1cccc(/C=C2\CC3(OC(=O)C4CCCCC4)CCCN2C3)c1 (stereo not drawn)	-1	.	.	-1	-1
CCCOC1CCCN(C(=O)CCc2nnc(Cc3cccc(C)c3)o2)C1 (stereo not drawn)	11*	13	2.1	3	-1
CC(C)[C@H](NC(=O)OCc1ccccc1)C(=O)OCC(=O)N1CCCCC1	12*	.	.	2	0
CC(=O)N1CCCN(C(=O)C2CCN(c3ncnc4c3sc3cccc(F)c34)CC2)CC1	2	.	.	1	-2
COC(=O)[C@]12C[C@H](CC(=O)NCC34CC5CC(CC(C5)C3)C4)C(=O)N(Cc3ccco3)C1=C[C@H](COCc1ccccc1)O[C@@H]2C	0	.	.	-3	-1
COc1cccc(NC(=S)N2CCN(c3ccc([N+](=O)[O-])cc3)CC2)c1	2	6	1	0	1.1*
O=C(O)c1cccc(NC(=O)c2ccccc2)c1	2	.	.	3	0
COc1cccc(C2c3[nH]c4ccccc4c3C[C@H]3C(=O)N(C4CC4)CC(=O)N23)c1 (stereo partly drawn)	-2	.	.	1	0
O=C(O)Cc1sc(Nc2ccccc2)nc1-c1ccc(Cl)cc1	11*	41	2	2	1
COc1cc(NC(=O)C2CCCN(S(=O)(=O)c3ccc(Br)s3)C2)cc(OC)c1 (stereo not drawn)	-2	.	.	-3	-1
COc1ccccc1N/N=C1\COC(C)(C)CC1=O	1	.	.	0	-1
Cc1ccccc1NC(=O)Nc1ccc2c(c1)C(=O)N(C)[C@H]1CC[C@H](CC(=O)NCC3CC3)O[C@@H]1CO2	-2	.	.	1	-1
C/C(C=NNC(=O)c1cc(-c2ccc(Cl)cc2)n[nH]1)=C\c1ccccc1	-1	.	.	2	-2
COc1ccc(-c2ccc(C(=S)N3CCN(C(C)=O)CC3)o2)cc1	1	2	1.2	-1	-2
COC(=O)c1cc(-c2ccc(C)cc2)c(=O)n2c1CCC2	3	.	.	2	0
C=CCNC(=O)CCc1nnc(C2(c3ccc(Cl)cc3)CCC2)o1	12*	57	2.9	3	-1
Cc1ccc(NC2=C(N3CCOCC3)C(=O)c3ccccc3C2=O)cc1	10	151*	1.8	5	1
O=c1[nH][nH]cc1C=Nc1cc(Cl)ccc1O	-2	-21	4.2*	3	-1
COC(=O)[C@]12C[C@H](CC(=O)NCc3ccc(OC)c(OC)c3)C(=O)N(CCc3ccc(OC)c(OC)c3)C1=C[C@H](C(C)C)O[C@@H]2C1CC1	2	.	.	-4	-1
O=C(O)c1ccc2cccnc2n1	1	5	1.2	0	1.3*
C/C(=N\NC(=O)C(N)=O)c1ccc(NC(=O)c2cccs2)cc1	9	56	1.7	2	0
SMILES	hgDAF-12 ag	APP 5'UTR act	NF-kB neuron act	hcDAF-12 act	ssDAF12 agonist
CC(=O)c1ccc(NC2=C(N3CCOCC3)C(=O)c3ccccc3C2=O)cc1	-1	4	0.7	0	-1
CCc1cccc2c1NC(=O)C21OCCO1	4	.	.	3	1.2*
N/C(=N\OC(=O)c1cccc(Br)c1)c1ccccc1	10	-4	5.3*	6.1*	1.3*
Cc1ccccc1S(=O)(=O)N1CCC(c2nc3ccccc3o2)CC1	-1	.	.	-3	-1
Clc1cccc(Cc2c(-c3ccco3)nc3ccc(Br)cn23)c1	1	.	.	3	1.9*
Cc1ccc2oc(=O)c(/C=C(\O)c3cccs3)nc2c1	8	.	.	5.6*	1
O=C(NC(=S)Nc1cccnc1Cl)c1ccco1	8	7	1	2	-1
C/C(=N/NC(=O)c1ccccn1)c1ccc(O)cc1	13*	.	.	3	0

Assay outcomes deposited in PubChem by several laboratories.
